Unmarked numbers belong to inactive results. Calls come from the whole dose curve; as a rule, active = well fitted curve in the direction sought with a large enough effect; inconclusive = small, poorly fitted or top-dose-only effect, or another doubt; inactive = no such curve, though single readings can be large; an effect the other way counts as inactive or inconclusive. Records with an inconclusive call do not appear.
Target: Tyrosine-protein kinase Yes (Homo sapiens) (UniProt P07947)
Experiment: qHTS for small molecule inhibitors of Yes1 kinase: Primary Screen (AID 686947);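 note: plate controls were DMSO with enzyme for no effect and no-enzyme DMSO wells for full effect; nearly all actives have a fitted effect of over 60% in size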
Conditions: Yes1 kinase biochemical qHTS inhibition; series mostly up to 76.9 µM; activity change, negative = inhibition: at the top concentration
In short: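 In this qHTS format, inhibition is expressed relative to DMSO controls with enzyme (maximum) and without enzyme (minimum). The 60 min room-temperature reaction uses 0.1 mM ATP, with ADP detected by luminescence.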

Chain of Tyrosine-protein kinase Yes (Homo sapiens) (P07947 whole entry, looked up): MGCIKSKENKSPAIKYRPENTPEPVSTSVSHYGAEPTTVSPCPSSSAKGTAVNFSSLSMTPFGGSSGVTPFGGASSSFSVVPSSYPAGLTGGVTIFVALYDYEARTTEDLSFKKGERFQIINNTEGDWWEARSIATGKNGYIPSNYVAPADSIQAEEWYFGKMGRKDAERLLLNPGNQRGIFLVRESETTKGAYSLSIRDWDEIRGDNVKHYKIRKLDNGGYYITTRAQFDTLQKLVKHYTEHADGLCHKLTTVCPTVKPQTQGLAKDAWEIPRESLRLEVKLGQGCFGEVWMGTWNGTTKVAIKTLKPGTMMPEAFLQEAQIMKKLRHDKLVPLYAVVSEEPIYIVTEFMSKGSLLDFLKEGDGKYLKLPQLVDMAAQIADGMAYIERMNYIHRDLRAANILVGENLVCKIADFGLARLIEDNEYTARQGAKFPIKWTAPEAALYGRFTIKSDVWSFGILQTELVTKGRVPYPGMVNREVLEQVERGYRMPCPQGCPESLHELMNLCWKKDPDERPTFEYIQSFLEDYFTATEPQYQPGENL

Row | Structure (SMILES) | activity change, negative = inhibition [%]
1 | COC[C@H]1OC(=O)c2coc3c2[C@@]1(C)C1=C(C3=O)C2CCC(=O)[C@@]2(C)C[C@H]1OC(C)=O (stereo partly specified) | 0.305
2 | CCCCC/C=C\C/C=C\C/C=C\C/C=C\CCCC(=O)NC1CC1 | 7.98
3 | CC1=C2C[C@@H]3[C@@H](CC=C4C[C@@H](O)CC[C@@]43C)[C@@H]2CC[C@]12O[C@H]1C[C@H](C)CN[C@H]1[C@H]2C | -1.05

Tested on: not listed separately
Experiment: qHTS for small molecule inhibitors of Yes1 kinase: Counter Assay (AID 686950);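 note: no kinase present so only ADP-Glo detection of a fixed ADP amount is tested; luminescence from ADP-Glo reporting ADP in a fixed ATP and ADP mixture; 0% = DMSO wells with ATP plus ADP and -100% = ATP-only wells without ADP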
Conditions: series mostly up to 76.9 µM; activity change, negative = inhibition: at the top concentration
In short: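 ADP-Glo luminescence read after a 60 min room-temperature incubation of compound with an ATP/ADP mix (0.08 mM/0.02 mM) and no kinase, following a 20 min compound preincubation. Signal scaled between ATP+ADP (max) and 0.1 mM ATP-only (min) wells; Tris pH 7.5, Mg2+, DTT.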

Row | Structure (SMILES) | activity change, negative = inhibition [%]
4 | CNC(=O)N1N=C(c2ccc(N)cc2)c2cc3c(cc2CC1C)OCO3 (stereo unspecified) | 0.304
5 | O=C(O)C(=O)c1cn(Cc2ccccc2)c2ccc(-c3ccc(OC(F)(F)F)cc3)cc12 | 2.22
6 | COC[C@H]1OC(=O)c2coc3c2[C@@]1(C)C1=C(C3=O)C2CCC(=O)[C@@]2(C)C[C@H]1OC(C)=O (stereo partly specified) | 3.4
7 | COc1ccc(C(=O)c2c(C)n(CCN3CCOCC3)c3ccccc23)cc1 | 0.936
8 | CCCCC/C=C\C/C=C\C/C=C\C/C=C\CCCC(=O)NC1CC1 | 0.506
9 | CC(O)(CS(=O)(=O)c1ccc(F)cc1)C(=O)Nc1ccc(C#N)c(C(F)(F)F)c1 (stereo unspecified) | -1.36
10 | CC1=C2C[C@@H]3[C@@H](CC=C4C[C@@H](O)CC[C@@]43C)[C@@H]2CC[C@]12O[C@H]1C[C@H](C)CN[C@H]1[C@H]2C | 0.725
11 | CNC(=O)c1ccc(N2C(=S)N(c3ccc(C#N)c(C(F)(F)F)c3)C(=O)C23CCC3)cc1F | -2.93
